Data: PubChem BioAssay AID1850 (Southern Research Specialized Biocontainment Screening …, 2009)
Among all 310,000 compounds or so, about 1,000 (0.32%) were called active. How the calls were made is not given here. A selection follows. Results with a measured potency or affinity are listed apart.

Assay: Inhibition of PhoP regulon, Salmonella typhi GFP reporter cells, confirmation, 4 h (AID 1850);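 further: 0% = induced wells with vehicle and 100% = uninduced wells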
Conditions: Salmonella Typhi PhoP-promoter GFP reporter, fluorescence, at 50 µM, stronger effect = higher value

| Structure (SMILES) | inhibition |
| --- | --- |
| O=C(COC(=O)CCN=C1NS(=O)(=O)c2ccccc21)NC1CCCCCCC1 | 2.68% (inactive) |
| COc1cccc(NC(=S)NC(=O)Cc2ccc(Cl)cc2)c1 | -3.77% (inactive) |
| CCOC(=O)N/N=C/c1ccc(C)o1 | -0.31% (inactive) |
| COC(=O)N/N=C/c1ccc([N+](=O)[O-])o1 | 10.7% (inactive) |
| Cc1ccc2c(c1)C(=O)CC(O)(C(F)(F)F)O2 (stereo not drawn) | -10.7% (inactive) |
| COc1ccc(OC(=O)c2cc3ccccc3o2)cc1 | 3.29% (inactive) |
| O=C(Nc1ccccc1)c1ccc(OC(=O)c2cc3ccccc3o2)cc1 | 1.84% (inactive) |
| CC(=O)Nc1cccc(C(=O)Nc2cccnc2)c1 | 5.55% (inactive) |
| Nc1cn(C2OC(CO)C(O)C2O)c(=O)[nH]c1=O (stereo not drawn) | 5.11% (inactive) |
| CC(=O)OCC1OC(n2cc(F)c(=O)[nH]c2=O)C(OC(C)=O)C1OC(C)=O (stereo not drawn) | -1.38% (inactive) |
| COc1ccccc1N1CCN(c2ccc(Cl)nn2)CC1 | 8.78% (inactive) |
| Cc1ccc(C(=O)N/C(=C\c2ccccc2)C(=O)NCCCn2ccnc2)cc1 | -1.23% (inactive) |
| NC1=NC[C@@H](Cc2ccc(O)cc2)N1CCc1cccc2ccccc12 | -7.1% (inactive) |
| NC1=NC[C@H](Cc2ccc(O)cc2)N1CCc1cccc(F)c1 | -13.5% (inactive) |
| NCCCC[C@H]1CN=C(N)N1CCC12CC3CC(CC(C3)C1)C2 | 27.2% (inactive) |
| NC1=NC[C@@H](Cc2ccc(O)cc2)N1CCC12CC3CC(CC(C3)C1)C2 | -4.88% (inactive) |
| COc1ccccc1N1CCN(C(=O)Cn2nc(C(F)(F)F)c3c2CCC3)CC1 | -10.5% (inactive) |
| COc1cccc(C(=O)Nc2ccc(NC(=O)Cc3ccccc3)cc2)c1 | -3.24% (inactive) |
| CC(CC12CC3CC(CC(C3)C1)C2)NCc1ccccc1O (stereo not drawn) | 0.38% (inactive) |
| CC(NCc1ccncc1)C12CC3CC(CC(C3)C1)C2 (stereo not drawn) | 2.47% (inactive) |
| NS(=O)(=O)c1cccc(NC(=O)CC23CC4CC(C2)CC(CC(=O)Nc2cccc(S(N)(=O)=O)c2)(C4)C3)c1 | 4.03% (inactive) |
| c1ccc(CN2CCC(Nc3nc(-c4cccnc4)nc4ccccc34)CC2)cc1 | 1.57% (inactive) |
| c1ccc(-c2nc(NC3CCCC3)c3ccccc3n2)cc1 | 3.11% (inactive) |
| c1ccc(CN2CCC(Nc3ncnc4sccc34)CC2)cc1 | -4.42% (inactive) |
| c1ccc(CNc2nc(-c3cccs3)nc3ccccc23)cc1 | -0.13% (inactive) |

| Structure (SMILES) | inhibition |
| --- | --- |
| O=C1N(CN2CCC3(CC2)OCCO3)c2ccccc2C12OCCCO2 | 1.71% (inactive) |
| Cc1ccc(NC(=O)N2CCN(c3ncccc3C(F)(F)F)CC2)cc1 | 1.6% (inactive) |
| C=CCNC(=O)C1CC(=O)N(c2ccc(OCc3ccccc3Cl)cc2)C1 (stereo not drawn) | 0.85% (inactive) |
| COc1ccc(C2NC(=O)Cc3cc(OC)c(OC)cc32)cc1OC (stereo not drawn) | -3.77% (inactive) |
| Nc1ccc(C(=O)OCc2nc3c(ccc4ccccc43)[nH]2)cc1 | 0.78% (inactive) |
| Cc1cccc(OCc2nc(C#N)c(NCCN(C)C)o2)c1 | -1.98% (inactive) |
| CN(C)CCNc1oc(COc2ccc(Cl)cc2)nc1C#N | 8.61% (inactive) |
| Cc1ccc(S(=O)(=O)N2CCCC(C(=O)NCCc3ccc(S(N)(=O)=O)cc3)C2)cc1 (stereo not drawn) | -14.1% (inactive) |
| COc1ccc(-c2cc(C(=O)N(C)Cc3ccccc3F)c3ccccc3n2)cc1OC | -13.2% (inactive) |
| CCCn1nnc(NC(=S)NC(=O)/C=C/c2ccco2)n1 | -16% (inactive) |
| CC1=NN(c2nc3ccccc3[nH]2)C(=O)/C1=C/N(C)C | -13.6% (inactive) |
| Cc1nn(-c2nc3ccccc3[nH]2)c(=O)c2ccccc12 | -19.2% (inactive) |
| CN1CC(C(=O)c2ccc(F)cc2)C(c2c(F)cccc2Cl)C1 (stereo not drawn) | 7.43% (inactive) |
| CCOC(=O)c1ccccc1NC(=O)CSc1nnc(C(C)C)n1CC | 1.44% (inactive) |
| CC(C)C[C@H](NC(=O)NCc1ccccc1Cl)C(=O)O | 2.59% (inactive) |
| Cc1ccc2c(c1)c1c(n2CC(O)CNC(CO)(CO)CO)CCCC1 (stereo not drawn) | -13.1% (inactive) |
| Cc1ccc2c(c1)c1c(n2CC(O)CN2CCOCC2)CCCC1 (stereo not drawn) | 5.45% (inactive) |
| Cc1ccc2c(c1)c1c(n2CC(O)CN2CCCCCC2)CCCC1 (stereo not drawn) | -2.65% (inactive) |
| Cc1ccc2c(c1)c1c(n2CC(O)CNC2CCCC2)CCCC1 (stereo not drawn) | 14.4% (inactive) |
| Cc1cc(C(=O)COC(=O)c2ccc(N)cc2)c(C)n1-c1c(C)n(C)n(-c2ccccc2)c1=O | -9.39% (inactive) |
| CSc1nc(N2CCOCC2)cc(N2CCOCC2)n1 | 2.38% (inactive) |
| COc1ccc(Br)c(C(=O)NC2CCCC2)c1 | 2.12% (inactive) |
| CCC(CC)C(=O)NCc1ccc(OC)cc1 | 22.8% (inactive) |
| O=C1CN(C(=O)/C=C/c2cccc(Cl)c2)c2ccccc2N1 | 8.09% (inactive) |
| O=C(CS(=O)(=O)c1ccc(F)cc1)NCc1ccccc1 | -1.23% (inactive) |

| Structure (SMILES) | inhibition |
| --- | --- |
| Cc1ccc(-c2nn(-c3ccccc3)cc2CSC(=N)N)cc1 | 17.4% (inactive) |
| OCc1cn(-c2ccccc2)nc1-c1ccc(-c2nn(-c3ccccc3)cc2CO)cc1 | -10.8% (inactive) |
| CNC(=O)NC(=O)COC(=O)c1ccccc1OCc1ccccc1 | 0.41% (inactive) |
| C/C(=N\Nc1cccc2cccnc12)c1ccc(N)cc1 | 10.3% (inactive) |
| CCOC(=O)N1CCN(c2ccnc3cc(Cl)ccc23)CC1 | -0.34% (inactive) |
| C/C(=N/Nc1ccnc2cc(Cl)ccc12)c1ccc(O)cc1 | -22.6% (inactive) |
| Oc1ccc(Nc2ccnc3cc(Cl)ccc23)cc1 | -4.09% (inactive) |
| Oc1ccc(/C=N/Nc2ccnc3cc(Cl)ccc23)c(O)c1 | -3.01% (inactive) |
| CC(=O)N1CCC(=NNc2ccnc3cc(Cl)ccc23)CC1 | 0.99% (inactive) |
| Cc1noc(C)c1C(=O)NCCC1=CCCCC1 | 1.2% (inactive) |
| Cn1nnnc1SCCNC(=O)C1CCC(=O)N(Cc2ccc(Cl)cc2)C1 (stereo not drawn) | -10.8% (inactive) |
| COc1ccc(NC(=O)C2CC(c3ccc(Cl)cc3)=NO2)cc1 (stereo not drawn) | 7.66% (inactive) |
| CC(C)c1ccc(OCC(O)CNC(C)c2ccccc2)cc1 (stereo not drawn) | 1.07% (inactive) |
| COc1ccc(OCC(O)CNC(C)c2ccccc2)cc1 (stereo not drawn) | 1.46% (inactive) |
| CC(NCC(O)COCc1ccc(Cl)cc1)c1ccccc1 (stereo not drawn) | -6.47% (inactive) |
| Cc1ccc(OCC(O)CNC(C)c2ccccc2)cc1C (stereo not drawn) | -6.36% (inactive) |
| COc1cccc(OCC(O)CNC(C)c2ccccc2)c1 (stereo not drawn) | 6.91% (inactive) |
| NCC(O)COCCC12CC3CC(CC(C3)C1)C2 (stereo not drawn) | -0.98% (inactive) |
| O=C(CCC1CCCN(C(=O)c2cccc(F)c2)C1)N1CCN(c2ccccn2)CC1 (stereo not drawn) | -7.6% (inactive) |
| O=C(CCNS(=O)(=O)c1ccccc1)OCC(=O)c1ccc(Br)cc1 | -3.69% (inactive) |
| COc1ccc(C2N(c3ccccc3)CCN2c2ccccc2)cc1O | -8.63% (inactive) |
| COc1ccccc1Cn1c(CCCO)nc2ccccc21 | 1.55% (inactive) |
| Oc1ccc(Cl)cc1CNCc1ccc(Cl)cc1 | 12.4% (inactive) |
| Oc1ccc(Cl)cc1CNn1cnnc1 | 9.93% (inactive) |
| CCOc1ccc(S(=O)(=O)NC(C)C(=O)NCc2ccccn2)cc1 (stereo not drawn) | -3.4% (inactive) |

| Structure (SMILES) | inhibition |
| --- | --- |
| COc1ccc(/C=C/C2=CCN(C)CC2)cc1 | 17.2% (inactive) |
| OC(CN1CC=C(/C=C/c2ccc(Br)cc2)CC1)c1ccccc1 (stereo not drawn) | -9.93% (inactive) |
| CCOc1ccc(S(=O)(=O)N2CCN(C(=O)c3ccncc3)CC2)cc1 | -2.75% (inactive) |
| CC1CN(C(=O)CCC(=O)NCc2ccccc2)c2ccccc2S1 (stereo not drawn) | 6.38% (inactive) |
| OC(CNCC1CCCO1)Cn1c2ccc(Br)cc2c2cc(Br)ccc21 (stereo not drawn) | -0.49% (inactive) |
| OC(CNCC1CCCO1)Cn1c2ccccc2c2ccccc21 (stereo not drawn) | 14.3% (inactive) |
| NC(=O)Cn1c(=O)n(CC(=O)N2CCCCC2)c(=O)c2sccc21 | 2.84% (inactive) |
| Cc1[nH]c2ccc(OC(F)(F)F)cc2c1CCNCc1cccc([N+](=O)[O-])c1 | 6.4% (inactive) |
| COc1ccc2[nH]c(C)c(CCNCc3cc(OC)c(OC)c(OC)c3)c2c1 | 7.48% (inactive) |
| COc1ccc2[nH]c(C)c(CCNC(=S)Nc3ccccc3OC)c2c1 | -5.5% (inactive) |
| COc1ccc(CNCCc2c(C)[nH]c3ccc(OC(F)(F)F)cc23)c(OC)c1 | -3.23% (inactive) |
| O=C(CN1CCC(C(O)(c2ccccc2)c2ccccc2)CC1)Nc1cc(Cl)ccc1Cl | -20% (inactive) |
| COc1ccccc1C(=O)NC(=O)Nc1nc(-c2ccccc2)cc(C(F)(F)F)n1 | 2.17% (inactive) |
| C/C=C/c1ccc(O)c(OC)c1 | 1.57% (inactive) |
| COc1cc(/C=C/C(=O)O)ccc1O | 10.8% (inactive) |
| C/C(=N\Nc1nc(C)cc(-c2ccccc2)n1)c1ccc(O)cc1 | -2.43% (inactive) |
| Cc1cccc(C)c1NC(=O)CN(C)C(=O)c1ccc2nc[nH]c2c1 | 1.29% (inactive) |
| Cc1ccc(C(=O)NCC(C)NC(=O)c2ccc(C)c([N+](=O)[O-])c2)cc1[N+](=O)[O-] (stereo not drawn) | -3.75% (inactive) |
| CCOC(=O)c1ccc(-c2ccc(C3Nc4ccccc4C(=O)N3O)o2)cc1 (stereo not drawn) | -7.99% (inactive) |
| O=C1c2ccccc2NC(c2ccc(-c3cccc([N+](=O)[O-])c3)o2)N1O (stereo not drawn) | -4.04% (inactive) |
| CCN1CCN(c2ccc(S(=O)(=O)N3CCCCC3)cc2NC(=O)c2ccccc2)CC1 | -7.27% (inactive) |
| CSC(=NS(=O)(=O)c1ccc(C)cc1)SC | 2.62% (inactive) |
| CCC(C)(C)NC(=O)CN(CC1CCCO1)C(=O)CCC(=O)Nc1nccs1 (stereo not drawn) | 1.73% (inactive) |
